Screening results deposited in PubChem BioAssay by National Center for Advancing Translational Sciences (NCATS).
TDP1 cell noCPT: qHTS for Inhibitors of human tyrosyl-DNA phosphodiesterase 1 (TDP1): qHTS in cells in absence of CPT; 420,000 tested, 15% active; Potency, µM (top dose mostly 46.2 µM), without a hit: at the top dose activity change, negative = growth inhibition, usual class: inhibitors; AID 686978, 2013; DT40 Tdp1-/- hTDP1 cells, no CPT, ATP luminescence, 48 h; note: potency is the fitted concentration of half-maximal effect; nearly all actives have a fitted effect of over 55% in size
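Stably hTDP1-transfected Tdp1-null chicken DT40 cells were treated with library compounds minus camptothecin and grown for at least 48 hr at 37 °C, after which cellular ATP was quantified by luminescence.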
IL1B secr inh: inflammasome signaling inhibition, IL-1 beta readout | THP-1 LPS/ATP IL-1B secretion, AlphaLISA, 16 h; stronger effect = lower value | activity change, % at 57.5 µM | 360,000 tested, 4.7% active; in the data active = activity change below about -50%; inconclusive = mostly about -30% to -49%
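Secreted IL-1B measured by AlphaLISA bead assay after 16 h compound exposure of THP-1 cells; compounds (final up to 57.5 uM) added 1 h before LPS (250 ng/mL) and ATP (1.25 mM) stimulation; lower signal means less secretion.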
ELG1 repair inh: ELG1-dependent DNA repair inhibition; HEK293T ELG1-luciferase reporter, luminescence, 16 h; DNA damage induced by 5-fluorouridine; Potency, µM (series often up to 46.1 µM), inactives show top-dose activity change, negative = inhibition, usual class: inhibitors; 330,000 tested, 2.3% active; AID 504467; note: potency is the fitted concentration of half-maximal effect; nearly all actives have a fitted effect of over 55% in size
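Cells (2,000 per well) received 5-fluorouridine plus test compound or DMSO and were incubated 16 hr at 37 °C, 5% CO2. Luciferase activity was read by luminescence 30 min after ONE-Glo addition; signal suppression marked inhibition of damage-induced ELG1 function.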
DT40 TDP1 CPT: growth inhibition of DT40 Tdp1-/-;hTDP1 cells with camptothecin (screen for TDP1 inhibitors) | AID 686979 | 420,000 tested, 12% active | Potency, µM (highest dose often 46.2 µM), without a hit: top-dose activity change, negative = growth inhibition, most hits filed as inhibitors | chicken DT40 Tdp1-/-;hTDP1 cells + 20 nM CPT, ATP luminescence, 48 h; note: potency is the fitted concentration of half-maximal effect; nearly all actives have a fitted effect of over 55% in size
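Cell growth measured by CellTiter-Glo luminescence after a minimum 48 h, 37 C compound exposure with 20 nM CPT in Tdp1-knockout DT40 cells stably expressing hTDP1, seeded 400/well; qHTS titration format.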
HT1080-NT tox: kills 2HG-producing HT-1080-NT fibrosarcoma cells; HT-1080-NT fibrosarcoma viability, CellTiter-Glo ATP luminescence, 48 h; Potency, µM (doses to about 46.1 µM), for the others: at the top dose activity, negative = less viability, hits mostly cytotoxic; 360,000 tested, 1.6% active; AID 686970;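 note: NT is the 2HG producing partner of a matched IDH1 knockdown line; potency is the fitted concentration of half-maximal effect; 0% = DMSO-treated cells and -100% = media-only wells without cells; nearly all actives have a fitted effect of over 55% in size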
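Toxicity toward the 2HG-producing NT line was scored as %Activity, normalised to DMSO and no-cell wells, from CellTiter-Glo luminescence after 48 hours' treatment.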
HT1080 IDH1KD tx: toxicity to HT-1080 IDH1 knockdown cells (counter line); HT-1080 IDH1 knockdown viability, ATP luminescence, 48 h; Potency, µM (highest dose often 46.1 µM), for the others: at the highest dose activity, negative = toxicity, most hits filed as cytotoxic; 360,000 tested, 2% active; AID 686971;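 note: potency is the fitted concentration of half-maximal effect; 0% = DMSO wells and -100% = cell-free medium wells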
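IDH1KD HT-1080 cells, 750/well, RPMI + 5% FBS; compound pinned after 2 h settling; 48 h, 37 °C; CellTiter-Glo luminescence; % activity normalised to DMSO and no-cell wells; curves fitted, classed by r2 and efficacy.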
* marks the source's active call; other numbers are inactive results; ? = inconclusive; . = no result given. This is a sample that favours compounds with a hit; in the whole collection about 19% have one here. Unless noted, calls come from the whole dose curve; as a rule, active = well fitted curve in the direction sought with a large enough effect; inconclusive = small, poorly fitted or top-dose-only effect, or another doubt; inactive = no such curve, though single readings can be large; an effect the other way counts as inactive or inconclusive. Unless noted, % is set by controls: 0 for no effect and ±100 for the full control effect.

SMILES	TDP1 cell noCPT	IL1B secr inh	ELG1 repair inh	DT40 TDP1 CPT	HT1080-NT tox	HT1080 IDH1KD tx
Cc1cc(NC(=O)c2c(Cl)cccc2Cl)no1	-6%	-3	2%	4%	2%	2%
COC(=O)c1cccc(NC(=O)/C=C/c2ccc([N+](=O)[O-])cc2)c1	?	-7	?	-5%	5%	2%
CCCc1cnc2c(c1SCC(=O)NCc1ccc(C)cc1)c(=O)n(C)c(=O)n2C	-17%	.	.	-8%	.	.
CCOc1ccc2nc(N/C(N)=N/C(=S)Nc3cccc(OC)c3)nc(C)c2c1	?	-55*	?	?	-2%	9%
COc1ccc(CN2CC(C(=O)N3CC(C)CC(C)C3)CC2=O)cc1 (stereo unspecified)	17%	15	-2%	-2%	3%	0%
CCn1cc(C(=O)NCCc2ccc(OC)c(OC)c2)c(=O)c2cc(S(=O)(=O)N3CCc4ccccc4C3)ccc21	26µM*	.	.	?	.	.
CC(C)C[C@H](NC(=O)N1CCn2c1nc1ccccc12)C(=O)NCc1ccccc1	?	-12	-3%	?	-11%	-7%
NC(=S)N/N=C1\CCOc2ccc(Cl)cc21	?	?	21µM*	18µM*	-16%	-15%
CCn1c(SCC(=O)Nc2cccc(NC(=O)c3cccs3)c2)nnc1-c1ccncc1	?	-2	18µM*	?	-8%	-12%
COC(=O)C(CC(=O)c1ccc(Br)cc1)n1ccnc1 (stereo unspecified)	1.3µM*	.	?	1.4µM*	.	.
Cc1ccc(NC(=S)/N=C(\N)Nc2nc(C)c3cc(C)ccc3n2)c(C)c1	12µM*	-17	?	21µM*	-12%	?
O=C(c1cnc2n(c1=O)CCS2)N(C1CCCCC1)C1CCCCC1	23µM*	17	0%	?	13%	2%
O=C(c1cc(C(F)(F)F)cc(C(F)(F)F)c1)N1CCC2(CCCN(c3ccncc3)C2)CC1	21µM*	.	.	?	.	.
COc1cc([N+](=O)[O-])ccc1NC(=O)CSc1nc2ccccc2n1-c1ccccc1	.	.	-23%	.	.	.
CCCCc1ccc(NC(=O)C(=O)NCCN2CCN(C(=O)c3ccc([N+](=O)[O-])cc3)CC2)cc1	?	26	5%	?	8%	-12%
COc1c(Cl)c(=O)oc2ccc(Cl)cc12	-2%	9	.	-14%	2%	18%
Cc1ccc(NC(=O)CNC(C)c2ccccc2)cc1 (stereo unspecified)	-12%	33	?	-24%	4%	4%
COc1ccc(N2CCN(C(=O)COC(=O)Cc3c(F)cccc3Cl)CC2)cc1	-10%	11	-15%	?	6%	1%
O=C1/C(=C/c2ccc(N3CCOCC3)o2)SC(=Nc2ccccc2)N1CCc1c[nH]c2ccccc12	2.1µM*	-99*	?	2.9µM*	7.3µM*	4.1µM*
COc1ccc(S(=O)(=O)N2CCN(Cc3cc(OC)c(OC)c(OC)c3)CC2)cc1	?	0	?	?	7%	0%
Cc1ccc(NC(=O)COC(=O)C2(CC(=O)NC(C)(C)C)CCCC2)cc1C	?	-92*	?	?	-13%	-14%
COc1ccccc1N=CC1=C(O)CC(c2ccccc2)CC1=O (stereo unspecified)	9.2µM*	0	-1%	5.2µM*	?	?
Cc1ccc(C(=O)Nc2ccccc2N2CCN(C(=O)C(C)C)CC2)cc1	-29%	-16	?	-26%	14%	11%
CCOc1ccc(-c2nonc2NC(=O)c2oc3cc(C)c(C)cc3c2C)cc1OCC	?	.	.	-1%	.	.
COc1ccc(CNC(=O)CNS(=O)(=O)c2cccs2)cc1	10%	-8	22%	3%	6%	12%
SMILES	TDP1 cell noCPT	IL1B secr inh	ELG1 repair inh	DT40 TDP1 CPT	HT1080-NT tox	HT1080 IDH1KD tx
COc1cc2c(cc1OC)C(C)N(C(=O)c1cc3n(n1)C(C(F)(F)F)CC(c1ccco1)N3)CC2 (stereo unspecified)	?	0	?	?	-20%	-22%
CCOCCCNC(=O)CN1C(=O)CCn2nc(-c3cccn3C)cc21	7%	.	.	8%	.	.
Nc1nc(Cl)nc2c1ncn2[C@H]1C[C@H](O)[C@@H](CO)O1	0.21µM*	56	-4%	0.18µM*	?	?
Cc1cc(N2O[C@]34C=C[C@]25C[C@@H](O)CC[C@]5(C)C3CC[C@]2(C)[C@@H]([C@H](C)/C=C/[C@H](C)C(C)C)CC[C@H]24)no1 (stereo partly specified)	9.2µM*	20	?	12µM*	-7%	2%
CC(C)CC(NS(=O)(=O)OCC(Cl)(Cl)Cl)c1ccccc1 (stereo unspecified)	16µM*	-20	-10%	?	?	-26%
O=C(O)c1ccc(CS(=O)c2cccc(C(F)(F)F)c2)o1 (stereo unspecified)	7%	13	10µM*	3%	5%	3%
COc1cccc(-c2cc(=O)c3ccc(OC)cc3o2)c1	-27%	.	.	?	.	.
Cc1cccc(N2CCN(c3ncnc4onc(-c5ccc(F)cc5)c34)CC2C)c1 (stereo unspecified)	15µM*	.	.	16µM*	.	.
COc1ccccc1-c1ccc2ncnc(Nc3ccccc3)c2c1	-94%	.	.	21µM*	.	.
Cc1cc(C)c(C(=O)c2ccc(C(=O)NC(C)(C)C)cc2)c(C)c1	-27%	-15	1%	-19%	4%	-4%
